Experimental data taken from PubChem BioAssay (NCI).
Several values for one entry are separate records, joined by “and”; a condition that tells them apart may be missing. Identical values can stand only once. About 79,000 compounds went through this panel and 15% of them were active in at least one assay; those are over-represented in the sample as a whole. Rule as the data show it: active = growth inhibition above about 70%; inactive = the rest. Where a SMILES comes first, the peptide text is derived from it. The star is where a group is joined. Cbz = O=C(OCc1ccccc1)*; OBn = c1ccc(CO*)cc1

Assays:
[1] = NCI Yeast Anticancer Drug Screen. Data for the rad50 strain (AID 155);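 also: 0% = growth of vehicle-only cultures of the same strain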; details: S. cerevisiae rad50 strain growth inhibition, hits give high values; at 50.0 µM unless noted
How it was run: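 Vehicle-treated cultures provide the reference for the growth inhibition reported for compound-exposed, repair-deficient yeast.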

[2] = NCI Yeast Anticancer Drug Screen. Data for the mec2-1 strain (AID 157); details: S. cerevisiae mec2-1 strain, hits give high values; at 50.0 µM unless noted
How it was run: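 Strain: mec2-1 (DNA repair/cell cycle alteration). Compound exposure, then growth measured; inhibition expressed relative to vehicle.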

[3] = NCI Yeast Anticancer Drug Screen. Data for the sgs1 mgt1 strain (AID 161);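 also: 0% = growth of cultures given vehicle only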; details: S. cerevisiae sgs1 mgt1 strain, hits give high values; at 50.0 µM unless noted
How it was run: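 Genetically altered yeast, compound exposure, growth inhibition relative to vehicle.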

[4] = NCI Yeast Anticancer Drug Screen. Data for the cln2 rad14 strain (AID 165);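 also: 0% = growth equal to vehicle treated cultures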; details: S. cerevisiae cln2 rad14 strain, hits give high values; at 50.0 µM unless noted
How it was run: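 Compounds are applied to the cln2 rad14 yeast strain, and growth is then compared with that of vehicle-treated cultures to give inhibition.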

[5] = NCI Yeast Anticancer Drug Screen. Data for the bub3 strain (AID 167); details: S. cerevisiae bub3 mutant strain, hits give high values; at 50.0 µM unless noted
How it was run: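 Mutant yeast screening strain plus compound; vehicle-treated cultures serve as the 0% inhibition reference.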

[6] = NCI Yeast Anticancer Drug Screen. Data for the mlh1 rad18 strain (AID 175); details: S. cerevisiae mlh1 rad18 strain growth inhibition, hits give high values; at 50.0 µM unless noted
How it was run: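 Read-out is yeast growth inhibition, calculated against vehicle-only controls. The compound was applied to a strain engineered with DNA damage repair alterations.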

Measured: growth inhibition

CCOC(=O)C(Sc1ccc(C)cc1)C(Sc1ccc(C)cc1)C(=O)OCC (stereo not given)
inactive: [1] 0.6% | [2] -6.6% | [3] 11.2% | [4] -17.3% | [5] -0.3% | [6] -0.75%

O=c1cnn2c(n1)OC1C(O)C(CO)OC12 (stereo not given)
inactive: [1] 3.55% | [2] -2.5% | [3] 9.6% | [4] -21.7% | [5] -11.7% | [6] 22%

CC(=O)CCn1[nH]c(=O)c2ccccc2c1=O
inactive: [1] -2.05% | [2] 7.35% | [3] 1.6% | [4] 7.9% | [5] -3.15% | [6] 10.9%

O=c1[nH]c2[nH]c(=S)[nH]c(=O)c2[nH]1
inactive: [1] 6.3% | [2] 0.85% | [3] -8.5% | [4] -11.7% | [5] -3.4% | [6] -13.8%

O=C1NC(Cc2ccccc2)C(=O)NC1Cc1ccccc1 (stereo not given)
inactive: [1] 2.35% | [2] -6.7% | [3] 7.7% | [4] -22.8% | [5] -4.95% | [6] -1.35%

CCCCNC(=O)c1cc(=O)[nH]c(=O)[nH]1
inactive: [1] 1.5% | [2] -6.55% | [3] 6.6% | [4] 5.6% | [5] -16.1% | [6] 20.1%

O=C(CSc1nc(-c2ccccc2)c(-c2ccccc2)[nH]1)N/N=C/c1ccc(O)cc1
inactive: [1] -8.15% | [2] -3.2% | [3] -12.2% | [4] -21.9% | [5] 5.6% | [6] -25.6%

O=c1c2cc(O)c(O)cc2oc2cc(O)c(C3OC(CO)C(O)C(O)C3O)c(O)c12 (stereo not given)
inactive: [1] 14.2% | [2] 1.1% | [3] -27.7% | [4] 6.45% | [5] -41.4% | [6] -77.1%

CC(C)N(C(C)C)S(=O)(=O)c1ccccc1C(O)(c1ccccc1)c1ccccc1
inactive: [1] 47.5% | [2] -1.15% | [3] 39.4% | [4] -7.35% | [5] -0.95% | [6] 5.9%

CCOC(=O)c1c[nH]n(-c2ccccc2)c1=O
inactive: [1] 9.65% | [2] -3.95% | [3] -4.75% | [4] -3.15% | [5] -2.7% | [6] 12.6%

NC(=O)Cc1ccc2c3c(cccc13)CC2
inactive: [1] 15.4% | [2] 5.45% | [3] 2.45% | [4] -34.2% | [5] 11.8% | [6] 9.05%

Cc1cc(-c2cc(C)c(O)c(C)c2)cc(C)c1O
inactive: [1] 17.1% and -1.5% | [2] 16.6% and 0.8% | [3] 39.1% and -7.05% | [4] 14.9% and -4.3% | [5] 4.7% and -35.7% | [6] 23.2% and 3.3%

Nc1nc(N)c2nc(SC34CC5CC(CC(C5)C3)C4)c(N)nc2n1
inactive: [1] -1.6% | [2] 2.05% | [3] -7.1% | [4] -20.8% | [5] -3.65% | [6] 1.4%

COc1cc(C(CC(=O)O)C(=O)O)c([N+](=O)[O-])cc1OC (stereo not given)
inactive: [1] -23.2% | [2] 1.1% | [3] 2.2% | [4] 0% | [5] 24.5% | [6] 7.4%

COc1cc(CC(C(=O)O)C(C)C(=O)c2ccc3c(c2)OCO3)cc(OC)c1OC (stereo not given)
inactive: [1] -4.75% | [2] 0.1% | [3] -11.9% | [4] -24.6% | [5] -10.4% | [6] -15.8%

CC1OC(Cl)CC(NC(=O)C(F)(F)F)C1OC(=O)C(F)(F)F (stereo not given)
inactive: [1] -0.55% | [2] -1.7% | [3] -5.55% | [4] -17.8% | [5] 14.2% | [6] 13.9%

Cc1cc(C)nc(NS(=O)(=O)c2ccc(NC(=O)NC(F)(F)F)cc2)n1
inactive: [1] -41% | [2] -30.2% | [3] -63% | [4] 15.8% | [5] 26.9% | [6] -23.9%

COc1ccc(NC2Oc3cc4c(cc3C(c3cc(OC)c(O)c(OC)c3)C2C)OCO4)cc1 (stereo not given)
inactive: [1] 5.1% | [2] 0.1% | [3] -6.15% | [4] 2.65% | [5] 6.6% | [6] 4.8%

CCCCOc1c(Cl)c(Cl)cc(Cl)c1Cl
inactive: [1] -10.1% | [2] -15.8% | [3] -3.5% | [4] 2.2% | [5] 2.05% | [6] -17.1%

CC(=O)CC(=O)Nc1nc2ccccc2s1
inactive: [1] -4.45% | [2] 2.65% | [3] 9.05% | [4] -13.2% | [5] -7.5% | [6] 15.2%

CCC1NC(=O)C1NC(=O)OC (stereo not given)
inactive: [1] 23.6% | [2] -1.15% | [3] 22.6% | [4] 0.55% | [5] 12.6% | [6] 22.8%

C=CCS(=O)(=O)CC=C
inactive: [1] 23.9% | [2] -12.5% | [3] -7.3% | [4] 3% | [5] -15.6% | [6] 17.9%

CC(=Nc1cccc(Cl)c1)c1ccncc1
inactive: [1] -44% | [2] -10.2% | [3] -24.6% | [4] -21.2% | [5] -6.05% | [6] -10.8%

CCN1CCC(S(=O)(=O)CCS(=O)(=O)C2CCN(CC)C2)C1 (stereo not given)
inactive: [1] -6.3% | [2] 0.55% | [3] 11.7% | [4] 3.6% | [5] 17.3% | [6] 2.05%

O=C(O)c1cc([N+](=O)[O-])cc2c(=O)c3cnccc3[nH]c12
inactive: [1] -23.6% | [2] -0.35% | [3] -1.95% | [4] -25.6% | [5] -8.5% | [6] -9.7%

c1ccc2c(CC3NCCN3)cccc2c1
inactive: [1] -11.3% | [2] -32.2% | [3] -55.2% | [4] 10.8% | [5] -1.4% | [6] -13%

Cc1nccn1C(/C(=N/O)c1ccccc1)c1ccccc1 (stereo not given)
inactive: [1] -0.55% | [2] 10.4% | [3] -0.5% | [4] 13.7% | [5] 10.8% | [6] 3.2%

CCCCN(Cc1ccccc1)C(=S)Nc1ccccc1
inactive: [1] 17.4% | [2] 47.8% | [3] 64.4% | [4] 1.85% | [5] 63.5% | [6] 67.3%

COC(=O)C(Cc1ccc(O)cc1)NC(=O)C(CC(=O)OCc1ccccc1)NC(=O)OCc1ccccc1 (stereo not given) (Cbz-Asp(OBn)-Tyr-OMe; configuration not given here)
inactive: [1] -11.3% | [2] -5.95% | [3] -0.7% | [4] -3.45% | [5] -21.4% | [6] 0.55%

Cc1ccc(C(C)C)c(Oc2cc(C)ccc2C(C)C)c1
inactive: [1] -17.9% | [2] 7.1% | [3] -6.8% | [4] -37.8% | [5] -17.5% | [6] -19.8%

CC(C)CCN
inactive: [1] 2.75% | [2] 8.9% | [3] -3.35% | [4] 19.1% | [5] 3.3% | [6] 30.2%

Cc1nnsc1C(=O)NCc1c(F)cccc1Cl
inactive: [1] 6.65% | [2] 15.6% | [3] 11% | [4] 25.4% | [5] 37.3% | [6] 28.8%

O=C(Cc1ccccc1)c1ccccc1C(=O)NCc1ccncc1
inactive: [1] 1.7% | [2] 2.05% | [3] 2.25% | [4] -20.5% | [5] 9% | [6] -0.6%

Cc1ccccc1NC(=O)C(=O)CC(=O)c1sc(-n2nc(-c3ccccc3)cc2-c2ccccc2)nc1C
inactive: [1] 12.3% | [2] -4.3% | [3] 5.45% | [4] 16.4% | [5] 2.05% | [6] -17.8%

N[N+]#COC1C(C(=O)NN)C1C(=O)NN (stereo not given)
inactive: [1] -15.9% | [2] -10.4% | [3] -17.5% | [4] 7.75% | [5] 7.05% | [6] -17.9%

COC(=O)C(C(=O)OC)C1CCCC(=O)C1 (stereo not given)
inactive: [1] -2.3% | [2] -10% | [3] -10.6% | [4] -6.7% | [5] -24.7% | [6] 13.8%

O=[N+]([O-])c1ccccc1N1CCCCC1
inactive: [1] 23.9% | [2] 7.05% | [3] 14.9% | [4] 25.6% | [5] -4.05% | [6] 27.2%

COCc1ccc2c(c1)C(O)NC(=O)O2 (stereo not given)
inactive: [1] 4.75% | [2] -4.05% | [3] 13.3% | [4] -28.2% | [5] -8.55% | [6] 16.1%

CN(C)c1ccc(/C=C2\C[N+](C)(C)C/C(=C\c3ccc(N(C)C)cc3)C2=O)cc1
inactive: [1] 6.9% | [2] 3.4% | [3] 9.35% | [4] -2.55% | [5] -3.45% | [6] 32.8%

Cc1ccc2c(c1)C(C)(C)C(C)(C)C2(C)C
inactive: [1] 1.5% | [2] -0.8% | [3] -0.05% | [4] 0.4% | [5] 3.8% | [6] -0.1%
